Compound activity as filed in PubChem.
Only some compounds are listed: those with a hit (about 22% of all), similar ones and a draw of the others.
Pf growth 48h: P. falciparum growth inhibition at 48 hours (one generation). P. falciparum luciferase growth in erythrocytes, 48 h. 310,000 compounds, 5.9% hits. Potency, µM (doses to about 28.7 µM), usual class: inhibitors
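Cell-based growth assay: transgenic P. falciparum expressing firefly luciferase, cultured in red cells within RPMI 1640 containing 0.5% w/v Albumax, 24 mM bicarbonate and gentamycin. A drop in luciferase activity indicates inhibition.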
Pf growth 96h: P. falciparum growth inhibition at 96 hours. P. falciparum luciferase reporter growth, 96 h. Potency, µM (series often up to 28.7 µM), most hits filed as inhibitors. 320,000 compounds, 6.9% hits. AID 504834
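96 h incubation, 37 C, 5% CO2, of luciferase-reporter P. falciparum-infected RBCs (2% hematocrit, 0.05% parasitemia final) with test compounds; endpoint luminescence.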
Shiga toxin inh: blocks Shiga toxin action in Vero cells | Vero cells, Shiga toxin protein synthesis inhibition reporter | inhibition, % at 38.7 µM | 290,000 compounds, 9.2% hits | AID 2315; in the data active means inhibition mostly above about 28%, no sharp cut-off; inactive means mostly below about 43%
CHX counter: affects cycloheximide protein synthesis inhibition readout, counter-screen | cell reporter, cycloheximide protein synthesis inhibition counterscreen | max response, % | 300,000 compounds, 12% hits; in the data active means max response mostly above about 13%, no sharp cut-off; inactive means mostly below about 14%; further: read at 38.3 µM for the half of the compounds with a filed dose
LmPK inh: LmPK (Leishmania mexicana) enzyme inhibition. purified LmPK, Kinase-Glo ATP luminescence, 1 h. Potency, µM (top dose mostly 57.5 µM), hits mostly inhibitors. 290,000 compounds, 0.37% hits
Target sequence (Q27686 whole entry, looked up): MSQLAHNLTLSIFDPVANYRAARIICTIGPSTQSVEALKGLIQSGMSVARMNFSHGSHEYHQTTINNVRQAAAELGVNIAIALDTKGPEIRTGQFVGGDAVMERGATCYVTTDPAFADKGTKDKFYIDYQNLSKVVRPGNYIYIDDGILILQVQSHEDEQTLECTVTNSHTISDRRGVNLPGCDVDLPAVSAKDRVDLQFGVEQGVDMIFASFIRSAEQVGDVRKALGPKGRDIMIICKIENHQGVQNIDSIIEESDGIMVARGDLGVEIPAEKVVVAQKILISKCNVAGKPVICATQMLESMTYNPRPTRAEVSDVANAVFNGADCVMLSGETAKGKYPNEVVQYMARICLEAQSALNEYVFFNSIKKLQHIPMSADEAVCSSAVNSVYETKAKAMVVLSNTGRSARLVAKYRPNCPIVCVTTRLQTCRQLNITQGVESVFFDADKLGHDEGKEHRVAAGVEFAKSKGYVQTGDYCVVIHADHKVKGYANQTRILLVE
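Kinase-Glo luminescence read after 1 h RT reaction of 0.1 nM LmPK with 0.5 mM PEP and 0.1 mM ADP. Activity scaled between uninhibited and enzyme-free controls.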
Large screens that a line does not name were inactive; ! = repeats disagree. Unless noted, the call rests on the fitted dose curve; in most records, active means well fitted inhibition curve with a large enough effect; inconclusive means small, poorly fitted or top-dose-only effect, or another doubt; inactive means no such curve, though single readings can be large or run the other way.

CCCNC(=O)c1ccc2nc(-c3ccccc3)c(-c3ccccc3)nc2c1	Pf growth 48h 5.2µM, Pf growth 96h inconclusive
COc1ccc(-c2[nH]c(-c3ccc(C)cc3)nc2SCC(=O)NC2CCCC2)cc1	Pf growth 48h inconclusive
CCc1ccc(NC(=O)C(=O)N/N=C(\C)CC(=O)NCc2ccc(Cl)cc2)cc1	none
O=c1c2ccccc2ncn1CCCCOc1ccc(Br)cc1	none
Cn1cc([N+](=O)[O-])c(C(=O)Nc2ccc(C(=O)N3CCCCC3)cc2)n1	Shiga toxin inh 29.2
COC(=O)C1=C(C(=O)OC)[C@@H]2Nc3ccccc3[C@@]23C[C@@H](C(=O)OC)N(C(=O)c2cccs2)C3=N1	none (no result: Pf growth 48h, Pf growth 96h, Shiga toxin inh, CHX counter)
Cc1ccc(SCC(=O)NCCN2C(=O)CSC2=O)cc1C	none (no result: Pf growth 48h)
NC(N)=N/N=C/c1c(Cl)cccc1Cl	Pf growth 48h 13.5µM, Pf growth 96h 3.7µM!
CCC(C)Sc1cc(-c2nc3ccccn3c2NC2CCCCC2)ccc1OC (configuration not stated)	Pf growth 48h 4.15µM, Pf growth 96h inconclusive (no result: Shiga toxin inh, CHX counter, LmPK inh)
CC(=O)Nc1nc2n(n1)C(c1ccc(F)cc1)C=C(c1ccccc1)N2 (configuration not stated)	Pf growth 48h inconclusive
C/C(=N/NC(=O)CNC(=O)COc1ccccc1)c1ccc(Cl)cc1	none
COc1ccc(C(CNC(=O)c2ccc(-c3ccccc3)cc2)N(C)C)cc1OC (configuration not stated)	Pf growth 48h inconclusive, Pf growth 96h inconclusive, CHX counter 10
Oc1c(I)cc(I)c2cccnc12	Pf growth 48h inconclusive, Pf growth 96h 10.7µM!
Cc1cccc(NC(=O)N2CCCC2)c1	none
O=C(Nc1ccc(S(=O)(=O)N2CCOCC2)cc1)c1c(F)cccc1F	none
COc1cc(-c2cc(C(=O)Nc3ccc(S(N)(=O)=O)cc3)c3ccccc3n2)cc(OC)c1OC	Pf growth 48h inconclusive, Pf growth 96h inconclusive
CCCCN(Cc1ccco1)S(=O)(=O)c1ccc(-c2ccc(=O)[nH]n2)s1	Pf growth 96h 15µM
C[C@@H]1C2CC(C/C2=N\NC(=O)c2ccncc2)C1(C)C (some centres not stated)	none
COc1ccccc1CNC(=O)C1CCC(CNS(=O)(=O)c2ccc(C)cc2)CC1 (configuration not stated)	Pf growth 48h inconclusive, Pf growth 96h 7.4µM
NC(=O)c1nsc(C(=O)N(Cc2cccnc2)C(C(=O)NCc2ccc(F)cc2)c2ccc(O)cc2)c1N (configuration not stated)	Pf growth 48h inconclusive
COc1ccc(-c2ccc(-c3nc4ccc(C)cn4c3NC3CCCCC3)cc2OC)cc1	Pf growth 48h 11.7µM, Pf growth 96h 11.7µM (no result: Shiga toxin inh, CHX counter, LmPK inh)
Brc1ccc2nc(-c3cccs3)c(NCC3CCCO3)n2c1 (configuration not stated)	Shiga toxin inh 56, CHX counter 32
Cc1ccccc1OCC(=O)O/N=C(\N)c1ccncc1	Pf growth 48h inconclusive, Shiga toxin inh 98.6, CHX counter 44.5
O=C(Cc1ccccc1)N/N=C/c1ccccc1Cl	Pf growth 96h inconclusive, CHX counter 41
Cc1ccc(C(CC(=O)O)Nc2nc(N3CCOCC3)nc(N3CCOCC3)n2)cc1 (configuration not stated)	Pf growth 96h inconclusive
CCOc1ccc(Oc2ccc(NC(=O)CSc3nncn3C)cc2)cc1	none (no result: Shiga toxin inh, CHX counter, LmPK inh)
CC(=O)Nc1cccc(NC(=O)CCNC(=O)c2ccccc2)c1	none
CC1Cc2ccccc2N1C(=O)CSc1ccccc1 (configuration not stated)	Pf growth 96h inconclusive, CHX counter 50.8
Cc1ccc2nc(NC(=O)CSc3nnc(C)c(=O)n3N)sc2c1	none
CC1Cc2ccccc2N1C(=O)CN1CCN(Cc2ccccc2)CC1 (configuration not stated)	none
COc1ccc(C(=O)N2c3ccc(F)cc3CCC2C)cc1OC (configuration not stated)	Pf growth 48h inconclusive (no result: Pf growth 96h)
COc1ccccc1C1C=C(c2ccc(Cl)cc2)Nc2nc(N3C(=O)CCC3=O)nn21 (configuration not stated)	none
Cc1ccc(C(=O)N/C(=C/c2ccccc2)C(=O)NC(Cc2ccccc2)C(=O)O)cc1 (configuration not stated)	none
CCN(CC)c1ccc(C(NC(C)=O)NC(C)=O)cc1	none
O=C(O)CCn1c2ccccc2c2nc3ccccc3nc21	Shiga toxin inh 58, CHX counter 19
Fc1ccc(/C=N/NC(=S)NCCc2ccccc2)cc1F	none
NC(=O)COC(=O)c1ccc(C(=O)C(=O)c2ccccc2)cc1	none
COc1cccc(NC(=O)CCNC(=O)Cn2ccc3ccccc3c2=O)c1	Pf growth 96h inconclusive (no result: Pf growth 48h)
Cc1ccc(NC(=O)CSc2nccn2C)cc1S(=O)(=O)N1CCOCC1	Pf growth 96h inconclusive
O=C(Nc1nc2cc3c(cc2s1)OCCO3)c1ccncc1	Shiga toxin inh 121, CHX counter 33
CC(=O)Nc1ccc(S(=O)(=O)c2c(N)n(CCN3CCOCC3)c3nc4ccccc4nc23)cc1	Pf growth 48h inconclusive
CC(CNC(=O)c1ccc(-c2ccccc2)cc1)CN(C)C (configuration not stated)	none
Cc1ccc(/C=C(\NC(=O)c2ccccc2)C(=O)NC(Cc2ccccc2)C(=O)O)cc1 (configuration not stated)	Pf growth 96h 0.52µM
O=C(O)Cn1c2ccccc2c2n[nH]c(=S)nc21	Pf growth 96h 3.7µM (no result: Shiga toxin inh)
O=C1CCCC(=NCc2ccco2)C1	Pf growth 96h inconclusive
CC1Cc2ccccc2N1C(=O)CCn1c(=O)sc2ccccc21 (configuration not stated)	Pf growth 48h inconclusive, Pf growth 96h inconclusive, CHX counter 12.3
CCOc1ccccc1NC(=S)NC(=O)C1CC1	Pf growth 48h 5.2µM, Pf growth 96h inconclusive
Cc1nc(C)n(C(C)CNS(=O)(=O)c2ccc(Cl)cc2)n1 (configuration not stated)	none
Cc1cccc(NC(=S)N2CCCCCC2)c1	CHX counter 8.0
COc1ccc(/C(C)=N/NC(=S)NCCc2ccccc2)c(O)c1	Pf growth 48h 0.41µM, Pf growth 96h inconclusive
Cc1ccc(C(=O)NCc2ccco2)cc1S(=O)(=O)Nc1cccc(Cl)c1	none (no result: Pf growth 48h)
Cc1ccc(C(=O)NC2CC3CCC(C2)N3Cc2ccco2)cc1 (configuration not stated)	none
Cc1nnc(NC(=O)c2cc(-c3ccco3)nc3ccccc23)s1	none (no result: Shiga toxin inh, CHX counter, LmPK inh)
Cc1cccc(N(C(=O)CCC(=O)Nc2cc(C)on2)C(C(=O)NC2CCCC2)c2cccnc2)c1 (configuration not stated)	none
O=C(C[n+]1ccccc1)N/N=C/c1ccc(F)cc1	Pf growth 48h inconclusive, Pf growth 96h inconclusive
O=C(Cn1ccc(C(F)(F)F)n1)Nc1cccc(S(=O)(=O)N2CCCCC2)c1	Pf growth 48h inconclusive, Pf growth 96h inconclusive
Cc1ccccc1Nc1c(-c2ccccn2)nc2ccccn12	Pf growth 48h 2.6µM
CCOC(=O)CSc1nc2c(sc(=S)n2-c2ccccc2OC)c(=O)n1-c1ccccc1OC	Pf growth 48h 12µM
CCCCCP(=O)(O)c1ccccc1	none
COc1ccc(C2C=C(c3ccc(Br)cc3)Nc3nnnn32)c(OC)c1 (configuration not stated)	Shiga toxin inh 66, CHX counter 33 (no result: Pf growth 48h, Pf growth 96h, LmPK inh)
